From PubChem BioAssay AID803 (The Scripps Research Institute Molecular Screening Center, 2007)
In all, about 140,000 compounds went through this assay and about 680 (0.49%) were called active. No stated cut-off is given here; in the data, active means activation above about 5% (passing the limit was not always enough); inactive means the rest. The sample as a whole holds a higher share of actives than the screen did.

What follows are compounds tested against Galanin receptor type 2 (Homo sapiens) (UniProt O43603) (assay: GALR2 receptor agonists, primary screen, cell-based (AID 803;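 further: 0% = vehicle buffer wells and 100% = reference agonist at full effect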)). Details: GALR2-expressing cells, agonist activation read-out; hits give high values; concentration not given here.
Galanin receptor type 2 (Homo sapiens), sequence (O43603 whole entry, looked up): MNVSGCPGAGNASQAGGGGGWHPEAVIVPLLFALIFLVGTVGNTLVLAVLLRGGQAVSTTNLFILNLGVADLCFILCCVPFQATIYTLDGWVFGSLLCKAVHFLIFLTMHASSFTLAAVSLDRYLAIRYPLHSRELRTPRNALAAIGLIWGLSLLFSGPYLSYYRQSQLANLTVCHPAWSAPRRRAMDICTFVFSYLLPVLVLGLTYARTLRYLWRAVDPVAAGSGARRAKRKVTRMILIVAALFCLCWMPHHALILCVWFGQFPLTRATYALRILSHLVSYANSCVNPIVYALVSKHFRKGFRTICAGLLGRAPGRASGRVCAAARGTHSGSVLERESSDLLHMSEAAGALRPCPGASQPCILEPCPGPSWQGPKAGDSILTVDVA
For `COc1cc(Cn2c(N)c(C(=O)NCc3ccco3)c3nc4ccccc4nc32)cc(OC)c1OC`, the activation was 25% (active). For `CN1CCN(C(=S)SCC(=O)Nc2ccc(Cl)cc2C(=O)c2ccccc2)CC1`, the activation was -0.06% (inactive). In the case of `CCOP(=O)(OCC)C(NC(=O)c1ccc(C)cc1)C(Cl)(Cl)Cl` (stereo not given), the activation is reported as -0.73% (inactive). With `COc1c(O)ccc2c1-c1c3c(cc4c1C(C2)N(C)CC4)OCO3` (stereo not given) the activation was -1.66% (inactive). In the case of `Cc1cccc(N2C(=O)NC(=O)/C(=C\c3cnn(-c4ccccc4)c3)C2=O)c1`, the activation is reported as 34.2% (active). `O=C1NC(=O)N(c2ccc(F)cc2)C(=O)/C1=C/c1ccc2c(c1)CCCN2Cc1ccccc1` was tested, and the activation was -0.69% (inactive). In the case of `CC(=O)c1c(C)n(C(C)C)c2ccc(O)cc12`, the activation is reported as 0.6% (inactive). `CCOC(=O)c1c(N)n(Cc2ccccc2)c2nc3ccccc3nc12` was tested, and the activation was -0.61% (inactive). `Cc1ccc(-n2c(-c3ccc([N+](=O)[O-])cc3)nc3ccccc3c2=O)cc1` was tested, and the activation was -0.79% (inactive). For `CCOC(=O)c1c(N)n(CCN2CCOCC2)c2nc3ccccc3nc12`, the activation was 1.16% (inactive).
